# Test results as given in PubChem BioAssay (NCATS).
# Records with an inconclusive call do not appear. Entries that show only a call come without a potency. A number with no mark means an inactive call. The source made the active and inactive calls. Calls come from the whole dose curve; as a rule, active = well fitted cell-killing curve with a large enough effect; inconclusive = small, poorly fitted or top-dose-only effect; inactive = no such curve, though single readings can be large or run the other way. Where a SMILES comes first, the peptide text is derived from it. Bridges are numbered along the chain shown (N, C = ends). [ ]: non-standard residue; d: D form. hArg = N=C(N)NCCCC[C@H](N)C(=O)O; Mpa = O=C(O)CCS
# Assay: qHTS of pediatric cancer cell lines to identify multiple opportunities for drug repurposing: Primary screen for NB1643 cells (AID 1347099); note: nearly all actives have a fitted effect of over 50% in size
# Conditions: NB1643 neuroblastoma viability, CellTiter-Glo luminescence, 48 h; series mostly up to 46 µM
# Method in brief: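 ATP-based luminescence (CellTiter-Glo) quantifies viability after a 48-hour exposure. Compounds are dosed across 8 or 11 final concentrations; DMSO and 2.3 µM bortezomib serve as controls.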
SMILES,Potency,"activity change, negative = cytotoxic"
CC(=O)NS(=O)(=O)c1ccc(N)cc1,inactive,
CCCCCC(C)N (stereo unspecified),inactive,
CCCCCCCCCCC(CO)CCCCCCCC (stereo unspecified),inactive,
CC1(c2ccccc2)OC(C(=O)O)=CC1=O (stereo unspecified),inactive,
NC(=O)NS(=O)(=O)c1ccc(N)cc1,inactive,
CN1CCCN=C1COC(=O)C(O)(c1ccccc1)C1CCCCC1 (stereo unspecified),inactive,
CC[C@H](C)[C@H](N)C(=O)O,inactive,
OCC(O)CS (stereo unspecified),inactive,
CO[C@@]1(NC(=O)C(C(=O)O)c2ccc(O)cc2)C(=O)N2C(C(=O)O)=C(CSc3nnnn3C)CO[C@@H]21 (stereo partly specified),inactive,
Cn1c([N+](=O)[O-])cnc1COC(N)=O,inactive,
CCN1CC(CCN2CCOCC2)C(c2ccccc2)(c2ccccc2)C1=O (stereo unspecified),inactive,
NCC1CCC(C(=O)Oc2ccc(CCC(=O)O)cc2)CC1 (stereo unspecified),inactive,
C[n+]1ccccc1/C=N/O,inactive,
COc1ccc(O)cc1,inactive,
NC(=O)[C@@H]1CSSCCC(=O)N[C@@H](CCCCN=C(N)N)C(=O)NCC(=O)N[C@@H](CC(=O)O)C(=O)N[C@@H](Cc2c[nH]c3ccccc23)C(=O)N2CCC[C@H]2C(=O)N1 ([Mpa][hArg]GDWPC-NH2; disulfide 1-7),inactive,
CCCCCCCCCCCCCCCCN,inactive,
COc1ccc(Cc2cnc(N)nc2N)cc1OC,inactive,
CCOC(=O)c1cccnc1,inactive,
CC1(C)S[C@@H]2[C@H](N=CN3CCCCCC3)C(=O)N2[C@H]1C(=O)O,inactive,

SMILES,Potency,"activity change, negative = cytotoxic"
O=c1[nH]cnc2nc[nH]c12,inactive,
CCCCCCCCCCCCCCCCCCO,inactive,
COCC(=O)Nc1c(I)c(C(=O)NCC(O)CO)c(I)c(C(=O)N(C)CC(O)CO)c1I (stereo unspecified),inactive,
COc1nccnc1NS(=O)(=O)c1ccc(N)cc1,inactive,
O=c1[nH]c(=O)n([C@H]2C[C@H](O)[C@@H](CO)O2)cc1I,inactive,
CCN(CC)CCc1nc(-c2ccccc2)no1,inactive,
O=C1C(c2[nH]c3ccccc3c2O)=Nc2ccccc21,inactive,
CCCCCCCC(=O)OCC(O)CO (stereo unspecified),inactive,
O=C(O)Cc1ccc(CCNS(=O)(=O)c2ccc(Cl)cc2)cc1,inactive,
COc1ccc(-c2cc(=O)c3c(O)cc(O[C@@H]4O[C@H](CO[C@@H]5O[C@@H](C)[C@H](O)[C@@H](O)[C@H]5O)[C@@H](O)[C@H](O)[C@H]4O)cc3o2)cc1O,inactive,
Nc1c2c(nc3c1CCC3)CCCC2,inactive,
CCN(CC)C(=O)c1cccc(C)c1,inactive,
CCCNC(C)(C)COC(=O)c1ccccc1,inactive,
CC(C)(C)C(=O)OCOC(=O)[C@@H]1N2C(=O)[C@@H](NC(=O)[C@H](N)c3ccccc3)[C@H]2SC1(C)C,inactive,
Cc1c(Cn2ccnc2)c2ccccc2n1CCC(=O)O,inactive,
CC1CCN(CCCC(=O)c2ccc(F)cc2)CC1,inactive,
CC(=O)Nc1ccc(OCCOCCOc2ccc(NC(C)=O)cc2)cc1,inactive,
CCCCCCCCCCOc1cc2c(=O)c(C(=O)OCC)c[nH]c2cc1OCC,,5.42% [at 4.84 µM]
O=C1CC[C@@H](C(=O)O)N1,inactive,

# Assay: qHTS of pediatric cancer cell lines to identify multiple opportunities for drug repurposing: Primary screen for LAN-5 cells (AID 1347100)
# Conditions: LAN-5 neuroblastoma viability, CellTiter-Glo luminescence, 48 h; series mostly up to 46 µM
# Method in brief: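 Cells (500-1,000/well) rested 5 h, then received compounds for 48 h; metabolically active cells were measured by CellTiter-Glo luminescence. Final concentrations spanned up to 46 µM (MIPE, 11-point) or 0.59 nM-46 µM (NPC, 8-point) in primary screens, 11-point in follow-ups.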
SMILES,outcome,"activity change, negative = cytotoxic"
CC(=O)NS(=O)(=O)c1ccc(N)cc1,inactive,
CCCCCC(C)N (stereo unspecified),inactive,
CCCCCCCCCCC(CO)CCCCCCCC (stereo unspecified),inactive,
CC1(c2ccccc2)OC(C(=O)O)=CC1=O (stereo unspecified),inactive,
NC(=O)NS(=O)(=O)c1ccc(N)cc1,inactive,
CN1CCCN=C1COC(=O)C(O)(c1ccccc1)C1CCCCC1 (stereo unspecified),inactive,
CC[C@H](C)[C@H](N)C(=O)O,inactive,
OCC(O)CS (stereo unspecified),inactive,
CO[C@@]1(NC(=O)C(C(=O)O)c2ccc(O)cc2)C(=O)N2C(C(=O)O)=C(CSc3nnnn3C)CO[C@@H]21 (stereo partly specified),inactive,
Cn1c([N+](=O)[O-])cnc1COC(N)=O,inactive,
CCN1CC(CCN2CCOCC2)C(c2ccccc2)(c2ccccc2)C1=O (stereo unspecified),inactive,
NCC1CCC(C(=O)Oc2ccc(CCC(=O)O)cc2)CC1 (stereo unspecified),inactive,
C[n+]1ccccc1/C=N/O,inactive,
COc1ccc(O)cc1,inactive,
NC(=O)[C@@H]1CSSCCC(=O)N[C@@H](CCCCN=C(N)N)C(=O)NCC(=O)N[C@@H](CC(=O)O)C(=O)N[C@@H](Cc2c[nH]c3ccccc23)C(=O)N2CCC[C@H]2C(=O)N1 ([Mpa][hArg]GDWPC-NH2; disulfide 1-7),inactive,
CCCCCCCCCCCCCCCCN,inactive,
COc1ccc(Cc2cnc(N)nc2N)cc1OC,inactive,
CCOC(=O)c1cccnc1,inactive,
CC1(C)S[C@@H]2[C@H](N=CN3CCCCCC3)C(=O)N2[C@H]1C(=O)O,inactive,

SMILES,outcome,"activity change, negative = cytotoxic"
O=c1[nH]cnc2nc[nH]c12,inactive,
CCCCCCCCCCCCCCCCCCO,inactive,
COCC(=O)Nc1c(I)c(C(=O)NCC(O)CO)c(I)c(C(=O)N(C)CC(O)CO)c1I (stereo unspecified),inactive,
COc1nccnc1NS(=O)(=O)c1ccc(N)cc1,inactive,
O=c1[nH]c(=O)n([C@H]2C[C@H](O)[C@@H](CO)O2)cc1I,inactive,
CCN(CC)CCc1nc(-c2ccccc2)no1,inactive,
O=C1C(c2[nH]c3ccccc3c2O)=Nc2ccccc21,inactive,
CCCCCCCC(=O)OCC(O)CO (stereo unspecified),inactive,
O=C(O)Cc1ccc(CCNS(=O)(=O)c2ccc(Cl)cc2)cc1,inactive,
COc1ccc(-c2cc(=O)c3c(O)cc(O[C@@H]4O[C@H](CO[C@@H]5O[C@@H](C)[C@H](O)[C@@H](O)[C@H]5O)[C@@H](O)[C@H](O)[C@H]4O)cc3o2)cc1O,inactive,
Nc1c2c(nc3c1CCC3)CCCC2,inactive,
CCN(CC)C(=O)c1cccc(C)c1,inactive,
CCCNC(C)(C)COC(=O)c1ccccc1,inactive,
CC(C)(C)C(=O)OCOC(=O)[C@@H]1N2C(=O)[C@@H](NC(=O)[C@H](N)c3ccccc3)[C@H]2SC1(C)C,inactive,
Cc1c(Cn2ccnc2)c2ccccc2n1CCC(=O)O,inactive,
CC1CCN(CCCC(=O)c2ccc(F)cc2)CC1,inactive,
CC(=O)Nc1ccc(OCCOCCOc2ccc(NC(C)=O)cc2)cc1,inactive,
CCCCCCCCCCOc1cc2c(=O)c(C(=O)OCC)c[nH]c2cc1OCC,,22.4% [at 4.84 µM]
O=C1CC[C@@H](C(=O)O)N1,inactive,
